Most compounds without a hit are left out; they make up all but 19% or so of the library.
IL1B secr inh – inhibitors of inflammasome signaling (IL-1 beta secretion). THP-1 LPS/ATP IL-1B secretion, AlphaLISA, 16 h; active compounds read low. AID 743279. 360,000 compounds, 4.7% hits. activity change, % at 57.5 µM; in the data active means activity change below about -50%; inconclusive means mostly about -30% to -49%
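Secreted IL-1B measured by AlphaLISA bead assay after 16 h compound exposure of THP-1 cells; compounds (final up to 57.5 uM) added 1 h before LPS (250 ng/mL) and ATP (1.25 mM) stimulation; lower signal means less secretion.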
TDP1 cell CPT – DT40-hTDP1 cell growth loss with CPT | chicken DT40 Tdp1-/-;hTDP1 cells + 20 nM CPT, ATP luminescence, 48 h | Potency, µM (highest dose often 46.2 µM), for the others: top-dose activity change, negative = growth inhibition, hits mostly inhibitors | 420,000 compounds, 12% hits | AID 686979; further: potency means the concentration at half of the fitted maximal effect; nearly all actives have a fitted effect of over 55% in size
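Chicken DT40 Tdp1-/- cells complemented with human TDP1, 400 cells/well, exposed to compounds plus 20 nM camptothecin for at least 48 h at 37 C; viability read as ATP content by CellTiter-Glo luminescence.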
ELG1 repair inh – blocks ELG1-dependent DNA repair in HEK293T cells | AID 504467 | 330,000 compounds, 2.3% hits | Potency, µM (titrated, usually from 46.1 µM), without a hit: at the highest dose activity change, negative = inhibition, most hits filed as inhibitors | HEK293T ELG1-luciferase reporter, luminescence, 16 h; DNA damage induced by 5-fluorouridine; further: potency means the concentration at half of the fitted maximal effect; nearly all actives have a fitted effect of over 55% in size
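Quantitative HTS, concentration-response format. 2,000 cells/well co-treated with 5-fluorouridine and compound, 16 hr in 5% CO2 at 37 °C; ONE-Glo luminescence read after 30 min.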
HT1080-NT tox – kills 2HG-producing HT-1080-NT fibrosarcoma cells; HT-1080-NT fibrosarcoma viability, CellTiter-Glo ATP luminescence, 48 h; Potency, µM (doses to about 46.1 µM), without a hit: top-dose activity, negative = less viability, most hits filed as cytotoxic; 360,000 compounds, 1.6% hits;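 further: NT is the 2HG producing partner of a matched IDH1 knockdown line; potency means the concentration at half of the fitted maximal effect; 0% = DMSO-treated cells and -100% = media-only wells without cells; nearly all actives have a fitted effect of over 55% in size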
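HT-1080-NT fibrosarcoma cells (2HG-overproducing), 750 cells/well in RPMI with 5% FBS, dosed after 2 h and incubated 48 h at 37C. CellTiter-Glo luminescence normalized to DMSO and no-cell wells; concentration-response curves fitted and classed.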
HT1080 IDH1KD tx – HT-1080 IDH1 knockdown cell toxicity (counter line). AID 686971. Potency, µM (series often up to 46.1 µM), without a hit: top-dose activity, negative = toxicity, usual class: cytotoxic. HT-1080 IDH1 knockdown viability, ATP luminescence, 48 h. 360,000 compounds, 2% hits;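 further: potency means the concentration at half of the fitted maximal effect; 0% = DMSO wells and -100% = cell-free medium wells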
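Viability of IDH1-knockdown HT-1080 fibrosarcoma cells was assessed by CellTiter-Glo after 48 h at 37 °C with titrated compound; concentration-effect curves were classified by fit quality and response size.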
DT40 TDP1 no CPT – qHTS for Inhibitors of human tyrosyl-DNA phosphodiesterase 1 (TDP1): qHTS in cells in absence of CPT; 420,000 compounds, 15% hits; DT40 Tdp1-/- hTDP1 cells, no CPT, ATP luminescence, 48 h; Potency, µM (doses to about 46.2 µM), for the others: top-dose activity change, negative = growth inhibition, most hits filed as inhibitors; AID 686978, 2013; further: potency means the concentration at half of the fitted maximal effect; nearly all actives have a fitted effect of over 55% in size
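A cellular qHTS used chicken DT40 cells lacking endogenous Tdp1 but carrying stably transfected human TDP1. Compounds were applied without camptothecin, and cell growth kinetics were judged by ATP-dependent luminescence after ≥48 hr.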
Starred values were filed as active, the others as inactive; ? = inconclusive; . = not tested or not shown; [ ] = dose if it differs, or a comment. Unless noted, the call rests on the fitted dose curve; in most records, active means well fitted curve in the direction sought with a large enough effect; inconclusive means small, poorly fitted or top-dose-only effect, or another doubt; inactive means no such curve, though single readings can be large; an effect the other way counts as inactive or inconclusive. Unless noted, on the % scale 0 is the no-effect control and ±100 the full control effect.

SMILES | IL1B secr inh | TDP1 cell CPT | ELG1 repair inh | HT1080-NT tox | HT1080 IDH1KD tx | DT40 TDP1 no CPT
N=C(N)N | . | -6% | . | . | . | -2%
Cc1ccccc1NC(=O)CSc1nnc(-c2cccc(Cl)c2)o1 | . | -12% | . | . | . | -1%
CC(C)(CNC(=O)c1cnn(-c2ncc3c(n2)-c2ccccc2CCC3)c1C1CC1)N1CCOCC1 | . | -2%[9.04 µM] | . | . | . | -5%
CCn1nnc(NC(=O)c2ccc([N+](=O)[O-])o2)n1 | -78* | ? | ? | ? | ? | ?
COC(=O)[C@]12CCCCC=C1N(CCC1=CCCCC1)C(=O)[C@H](CC(=O)NCc1ccccc1)C2 | -13 | ? | . | -14% | -14% | ?
C/C(CS(=O)(=O)c1ccc(Cl)c(Cl)c1)=N/NC(N)=S | 32 | 18µM* | ? | -9% | -11% | 5.8µM*
Cc1ccccc1NS(=O)(=O)c1cc(C(=O)Nc2cccc([N+](=O)[O-])c2)ccc1C | ? | ? | ? | ? | 21µM* | ?
Clc1ccc(SCCOCCN2CCCCC2)cc1 | 0 | ? | -4% | -25% | -25% | 16µM*
O=C(COC(=O)c1ccccc1SCC(=O)N1CCCC1)Nc1ccccc1C(F)(F)F | 18 | -25% | 5% | 2% | -10% | -27%
O=C(O)COc1ccc(/C=N/n2c(COc3ccccc3)nc3ccccc3c2=O)cc1 | -9 | -24% | ? | 1% | 2% | ?
Cc1cccn2c(=O)c(C=O)c(N3CCN(C)CC3)nc12 | 17 | 17% | -22% | 9% | 18% | 2%
CC1CCCCN1S(=O)(=O)c1coc(C(N)=O)c1 (stereo unspecified) | 5 | -1% | -2% | 11% | 4% | 0%
CCOC(=O)C1=C[C@@H](C(C)(C)C)N(S(=O)(=O)c2ccc(C)cc2)[C@H]1c1cccc(Cl)c1 | 34 | 15µM* | . | ? | 18µM* | 13µM*
Cc1ccc(NC(=O)CSc2c3c(nc4ccccc24)CCCC3)cc1F | . | ? | . | . | . | 15µM*
O=C(/C=C/c1ccccc1)COC(=O)c1ccccc1 | -8 | ? | . | ? | ? | 9.2µM*
CC(C)CCCCCCCCCCCCC(=O)NCC(=O)NC1C(C)OC(Nc2ncnc3nc[nH]c23)C(O)C1O (stereo unspecified) | -93* | 0.021µM* | . | 1.8µM* | 0.12µM* | 0.033µM*
COc1cc(CNCCc2ccccc2)ccc1OCc1ccc(Cl)nc1 | -52* | ? | 15% | -27% | ? | ?
COc1ccc(C(=O)NC(=S)Nc2ccc(CN3CCOCC3)cc2)cc1Br | -1 | ? | 23µM* | -8% | -2% | 10µM*
CCCc1cc(=O)n2[nH]cc(-c3ccc(Cl)cc3)c2n1 | 53 | 5.8µM* | ? | ? | ? | 5.8µM*
Nc1ccccc1CCc1ccccc1N | ? | 11% | . | -2% | -2% | -4%
CCc1cccc(N2C(=O)CS(=O)(=O)C23C(=O)N(Cc2ccccc2)c2ccc(C)cc23)c1 (stereo unspecified) | . | ? | . | . | . | 18µM*
NC1=NC(=O)/C(=C/c2c(OS(=O)(=O)c3ccc(Cl)cc3)ccc3ccccc23)S1 | 14 | -3% | -1% | 7% | 0% | 2%
CCC[C@@H]1C[C@@]1(CCC)[C@@H](NP(=O)(c1ccccc1)c1ccccc1)c1ccc(C(=O)OC)cc1 | -3 | ? | -20% | -3% | -5% | 16µM*
Cc1cccc(NC(=O)c2ccc(F)c(S(=O)(=O)N3CCC4(CC3)OCCO4)c2)c1 | -2 | ? | ? | -19% | -16% | ?

Screens deposited in PubChem by National Center for Advancing Translational Sciences (NCATS).
